Among the data in ChEMBL document CHEMBL4513147, “CO-ADD screening of Armstrong State University (GA, USA) compounds” are Inhibition values, retold here.

Fewer than 10 of roughly 21,000 compounds showed an effect of 50% or more. Only a sample is shown. Measured potencies and affinities stand elsewhere.

The test system of the experiment is Acinetobacter baumannii. The note with it: Concentration 32 ug.mL-1; ASSAY_TEST Inhibition of Bacterial Growth; detection method Absorption (OD600); MEDIA CAMHB; plate type 384well; NBS; CORNING #3640; time 18 hr.
Take `COc1ccc2c(c1)CCC(=Cc1cccnc1Br)C2=O`: the Inhibition is on record as -2.26%.

The Inhibition is the drop in the measured response relative to a control, in per cent.
